Bioassay records: PubChem, Broad Institute
An excerpt weighted towards active compounds, which were near 3.9% of everything screened.
Wnt bcat act: activators of Wnt/beta-catenin signaling; Wnt/beta-catenin reporter cell assay, activator, plate reader; activation, % at 9.35 µM; hit rate 1.2% among 300,000; AID 743398; in the data active means activation above about 30%, passing the limit was not always enough; inconclusive means no clear call, values can overlap the other calls;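 further: 0% = neutral control wells and 100% = positive control wells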
HSF1 inhib: HSF1 inhibition; activity change, negative = inhibition, % at 7.5 µM (by protocol); AID 2098; hit rate 0.77% among 300,000; NIH3T3-HGL HSE-luciferase, MG132-induced, luminescence 8 h; active compounds read low;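 active means more than half of replicate wells show activity change below -50%, luminescence cut by over half; inconclusive means some wells, but at most half, below -50%; inactive means no replicate well below -50%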;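 further: luciferase reports HSF-1 transcriptional activity via heat shock element; 0% = median of DMSO wells and -100% = zero luminescence signal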
MITF act: activators of MITF-driven TRPM1 promoter activity in SK-MEL-5 cells | SK-MEL-5 TRPM1-promoter luciferase, 24 h; % of positive control, neutral wells = 0 | activation, % at 12.5 µM | hit rate 0.75% among 300,000 | AID 588334;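 active means mean activation of at least 80% with every replicate also reaching 80%; inconclusive means mean reaches 80% but some replicate falls short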;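 further: 0% = neutral control wells and 100% = parthenolide positive control wells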
HSF-1 act: increases HSF-1 driven luciferase reporter signal; NIH3T3-HGL HSF-1 luciferase reporter, MG132, 8 h; 100% = twice DMSO control signal; activation, % at 9 µM; hit rate 1.7% among 300,000; AID 504408;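 active means mean replicate activation of at least 50% with a set share of replicates each reaching 50%; inconclusive means only one of those two conditions met; inactive means mean below 50% and too few replicates reaching it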;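 further: 0% = median of the neutral control wells and 100% = twice that signal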
esBAF inh: SWI/SNF esBAF complex inhibition; mouse ES cells, Bmi1-luciferase knock-in reporter, 24 h; 100% = twice the neutral-well signal; reporter increase, % at 12.5 µM; hit rate 2% among 350,000; in the data active means activation above about 40%; inconclusive means no clear call, values can overlap the other calls;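 further: 0% = median of the plate's neutral control wells and 100% = double that signal; a rise in the Bmi1 reporter signal indicates esBAF inhibition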
Numbers without * were called inactive; u = inconclusive; x = not tested or not shown.

SMILES | Wnt bcat act | HSF1 inhib | MITF act | HSF-1 act | esBAF inh
CCOc1ccc(C(=O)Nc2cccc(-c3ccc(N4CCOCC4)nn3)c2)cc1OCC | 22.4 | 10.2 | 106.3* | 17.1 | 64.0*
COc1ccc(C(=O)COC(=O)c2cc(=O)[nH]c3ccccc23)c(OC)c1 | 26.5 | 29.5 | 100.0* | 49.3 | x
C/C(N)=C(/C#N)C(=O)CSc1nnc(Nc2ccccc2)s1 | 38.8* | 29.7 | 53.6 | 55.3* | x
O=C(CCSc1ccc(Cl)cc1)N1CCN(c2ncccn2)CC1 | x | 21.2 | 37.3 | 31.2 | 42.1*
O=C(/C=C/c1ccc(Cl)cc1Cl)Nc1ccncc1 | 30.0 | x | 50.7 | x | x
O=C(CSc1nc(-c2ccc(F)cc2)cs1)N1CCOCC1 | x | 1.3 | 69.0 | 43.6 | 65.7*
O=C(OCc1ccccc1)c1cccc(-c2nnn(Cc3ccccc3)n2)c1 | 44.5* | 2.8 | 22.9 | 6.2 | 39.2
CC12CCC(=O)CC1CCC1C2CCC2(C)C1CCC2(O)C(=O)CO (centres undefined) | -0.3 | x | 4.4 | x | 1.5
Cc1ccc(COc2ccc(C)nc2[N+](=O)[O-])cc1 | 14.7 | 29.5 | x | 74.5* | x
O=C(C[C@@H]1C=C[C@H](NS(=O)(=O)c2ccc(F)cc2)[C@H](CO)O1)N1CCN(c2ccccc2)CC1 | x | x | x | x | -2.5
COc1ccc(S(=O)(=O)N(C)C[C@H]2Oc3c(NS(=O)(=O)c4ccccc4)cccc3C(=O)N([C@@H](C)CO)C[C@@H]2C)cc1 | x | x | x | x | -3.7
COc1ccc(NC(=O)C2=Cc3ccccc3OC2)cc1 | 13.3 | 12.4 | 13.3 | 35.4 | -24.2
COc1cccc(Nc2nc(N)c([N+](=O)[O-])c(NCc3ccccc3)n2)c1 | 1.5 | 31.6 | x | 70.4* | x
CCS(=O)(=O)N1CCCC(C(=O)c2ccc(OC)cc2C)C1 (centres undefined) | -1.8 | 0.2 | 0.7 | 5.0 | x
CSc1ncnc2[nH]ncc12 | 5.7 | x | 7.3 | x | 2.9
Clc1ccc(-c2cccs2)nn1 | 0.7 | -7.2 | 1.1 | -16.9 | x
O=C(NCC[C@@H]1CC[C@@H](NS(=O)(=O)Cc2ccccc2)[C@@H](CO)O1)C1CCCC1 | x | x | x | x | -0.8
O=C(Nc1cccc(-c2cn3ccccc3n2)c1)c1cccc(Cl)c1 | x | 0.3 | -12.3 | -10.4 | x
CCc1ccccc1NC(=S)N1N=CCC1c1ccccc1 (centres undefined) | 1.6 | 8.2 | 26.3 | 31.2 | 12.0
O=C(Nc1ccc(Cl)cc1)NC1CCCCC1 | 66.1* | 22.8 | u | 17.5 | x
O=C(c1ccccc1)C1OC1C(=O)c1ccccc1 (centres undefined) | 12.9 | x | -34.8 | x | 53.1*
COc1cccc(NC(=O)n2ncc3c(C)cccc32)c1 | 44.6* | 2.6 | 8.8 | 2.2 | -35.3
Brc1ccc(OCCCOc2cccc3cccnc23)cc1 | 3.8 | 14.4 | x | 56.1* | 71.5*
Cc1ccc(-c2csc(NC(=O)c3ccc(C)o3)n2)cc1 | -1.8 | 8.9 | 5.1 | 19.2 | x
CC(C)C[C@H](N)c1cn([C@@H](Cc2cc3ccccc3[nH]2)C(=O)N2CCNCC2)nn1 | 1.1 | 1.1 | 35.4 | -13.9 | 7.0
SMILES | Wnt bcat act | HSF1 inhib | MITF act | HSF-1 act | esBAF inh
C1=C(c2ccccc2)Nc2ncnn2C1c1ccccc1 (centres undefined) | 3.2 | 3.6 | -5.3 | -0.3 | 0.1
C[C@@H]1CCCCO[C@H](CN(C)S(=O)(=O)c2cn(C)cn2)[C@@H](C)CN([C@H](C)CO)C(=O)c2cc(NC(=O)Nc3ccc(F)cc3)ccc2O1 | x | x | x | x | -2.7
O=C(Nc1ccc(N2CCOCC2)c(Cl)c1)c1ccc(Br)o1 | 52.9* | 27.8 | 105.5* | 42.2 | 60.4*
NC(=O)c1nn(-c2ccccc2)nc1NC(=O)CN1CCCCC1 | -0.9 | 16.0 | 0.4 | 53.3* | -3.3
COc1ccc(NC(=O)N(C)C[C@@H]2Oc3ccc(NS(=O)(=O)c4cccs4)cc3CC(=O)N([C@@H](C)CO)C[C@@H]2C)cc1 | x | x | x | x | -2.7
Cn1cnc(S(=O)(=O)N2C[C@@H](O)COC[C@H]3O[C@@H](CC(=O)NC4CCC4)CC[C@@H]32)c1 | x | x | x | x | -4.1
Cc1noc(C)c1S(=O)(=O)Nc1ccc2c(c1)C(=O)N([C@@H](C)CO)C[C@@H](C)[C@H](CN(C)C(=O)Nc1ccc3c(c1)OCO3)OCCCC[C@H](C)O2 | x | x | x | x | -10.2
O=C(COc1ccc(/C=C\[N+](=O)[O-])cc1)N1CCOCC1 | -1.3 | 154.6 | -5.8 | 181.4* | x
COc1ccccc1C(=O)Nc1ccc2c(c1)C(=O)N(C)C[C@@H](OC)[C@H](C)CN(C(C)=O)[C@H](C)CO2 | x | x | x | x | -1.4
C[C@H](CO)N1C[C@H](C)[C@H](CN(C)Cc2ccc(-c3ccccc3)cc2)Oc2c(NS(=O)(=O)c3cn(C)cn3)cccc2C1=O | x | x | x | x | -1.0
CC1CCCC(C)N1C(=O)c1cc(-c2cccs2)on1 (centres undefined) | x | 2.8 | 77.6 | 10.6 | 48.1*
CCOc1ccc(N=C(/C(C(=O)C(=O)N2CCOCC2)=C(\O)c2ccccc2)c2ccccc2)cc1 | 9.5 | 19.7 | 86.8* | 30.2 | 67.6*
NC(=O)CSc1nnc(-c2ccccn2)n1Cc1ccco1 | 1.8 | -3.8 | x | -2.6 | -4.2
CCOC(=O)CSc1nnc(-c2ccccc2)c(-c2ccccc2)n1 | -2.7 | -82.4* | 3.8 | -86.1 | -11.9
COC(=O)Nc1c(-c2ccccc2)nc2ccc(Cl)cn12 | -0.5 | -5.7 | x | -4.5 | -0.2
COc1cc2c(cc1NC(=O)C(F)(F)F)-c1ccc(NC(=O)C(F)(F)F)cc1C2 | 5.9 | x | 31.4 | x | x
CCc1cnc(N2[C@H](CO)[C@H](c3ccc(C#CCC4CCCC4)cc3)[C@@H]2C#N)s1 | x | x | x | x | -0.9
C/C(=N/NC(=O)c1cccs1)c1ccco1 | 1.2 | 13.5 | 33.3 | 55.6* | x
CCn1ncc(Br)c1C(=O)Nc1ccc(C(C)C)cc1 | 6.1 | 25.1 | 10.4 | 58.9* | 20.8
COc1cccc(CN=C2Nc3ccccc3CS2)c1 | x | 30.8 | 34.1 | 42.8 | 30.9
Cc1cc(C)c2c(N)c(C(=O)Nc3ccc([N+](=O)[O-])cc3)sc2n1 | 16.4 | 21.2 | 101.3* | 1.9 | u
COc1ccc(NC(=O)Nc2ccc3c(c2)CC(=O)N([C@@H](C)CO)C[C@H](C)[C@@H](CN(C)Cc2ccncc2)O3)cc1 | x | x | x | x | 4.1
COC(=O)C[C@](O)(CCCC(C)(C)O)C(=O)O[C@@H]1C(OC)=C[C@]23CCCN2CCc2cc4c(cc2[C@H]13)OCO4 | x | -73.1* | x | -75.9 | x
CCc1cccc(CC)c1NC(=S)N1CCn2cccc2C1c1cccnc1 (centres undefined) | 7.2 | -54.8* | 1.8 | -65.1 | x
Cc1ccc(C(=O)O)cc1N1C(=O)c2cccc3c([N+](=O)[O-])ccc(c23)C1=O | -0.5 | -9.3 | x | -10.2 | 0.2
Cc1ccc(S(=O)(=O)N(C)c2c(C)ccc(S(=O)(=O)N3CCN(C)CC3)c2C)cc1 | -1.2 | -60.5* | -12.3 | -69.9 | 1.8
COc1ccc(NC(=S)NCc2ccc(F)cc2)cc1 | 3.4 | -4.5 | -6.6 | 15.9 | 42.4*
COc1ccc(-c2csc(N3CCC(C(N)=O)CC3)n2)cc1 | 7.8 | x | 42.9 | x | 50.1*
